Data reported in PubChem BioAssay AID1159580 (chemical genetic matrix, 2015).
Where “and” joins values, the source holds several entries; their conditions need not be identical. Equal values may be shown once. Out of some 5,500 compounds screened, about 2,000 (36%) were called active. Not shown: some 18% with an inconclusive outcome. No stated cut-off is given here; in the data, active means normalized growth mostly below about 0.91 (no sharp cut-off); inconclusive means no clear call, values can overlap the other calls; inactive means mostly above about 0.92. Some of the results follow.

Assay: chemical genetic growth profiling, strain panel (AID 1159580);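 further: tested at 20 µM; growth read once vehicle control cultures reached saturation at 30 °C; 1 = growth at the plate median or of vehicle wells; lower values mean less growth of the strain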
Conditions: S. cerevisiae deletion strains, growth OD

Measured: normalized growth

COc1ccc(OC)c(C(O)C(C)N)c1 (stereo not given)
inactive: locus YAL013W, strain DEP1, hits give low values 1.02 and 1.01 | locus YAL021C, strain ccr4, hits give low values 1 | locus YAL026C, strain drs2, hits give low values 0.993 | locus YAL030W, strain snc1, hits give low values 0.998 | locus YAL040C, strain CLN3, hits give low values 0.977 | locus YBL061C, strain skt5, hits give low values 0.996 | locus YBR009C, strain hhf1, hits give low values 1.01 | locus YBR021W, strain FUR4, hits give low values 1.01 | locus YBR023C, strain chs3, hits give low values 0.998 | locus YBR171W, strain sec66, hits give low values 0.991 | locus YBR229C, strain ROT2, hits give low values 1.02 | locus YBR231C, strain swc5, hits give low values 0.977 | locus YBR279W, strain paf1, hits give low values 1 | locus YCL011C, strain gbp2, hits give low values 1.01 | locus YCL016C, strain dcc1, hits give low values 1.01 | locus YCL029C, strain bik1, hits give low values 0.99 | locus YCL061C, strain MRC1 (second series), hits give low values 1.02 | locus YCL061C, strain MRC1, hits give low values 0.99 | locus YCL069W, strain vba3, hits give low values 1 | locus YCR088W, strain abp1, hits give low values 0.998 | locus YDL005C, strain med2, hits give low values 0.994 | locus YDL035C, strain GPR1, hits give low values 1.01 | locus YDL040C, strain nat1, hits give low values 0.996 | locus YDL074C, strain BRE1, hits give low values 1.05 | locus YDL101C, strain DUN1, hits give low values 1.03 | locus YDL134C, strain PPH21, hits give low values 1.03 | locus YDL185W, strain tfp1, hits give low values 0.988 | locus YDL192W, strain arf1, hits give low values 0.99 | locus YDR001C, strain nth1, hits give low values 0.99 | locus YDR069C, strain doa4, hits give low values 0.999 | locus YDR101C, strain arx1, hits give low values 0.981 | locus YDR137W, strain rgp1, hits give low values 1.03 | locus YDR150W, strain NUM1, hits give low values 1.02 | locus YDR159W, strain sac3, hits give low values 1.01 | locus YDR162C, strain NBP2, hits give low values 1.05 | locus YDR195W, strain ref2 0.948 | locus YDR297W, strain sur2, hits give low values 0.998 | locus YDR318W, strain mcm21, hits give low values 0.977 | locus YDR334W, strain swr1, hits give low values 0.993 | locus YDR335W, strain msn5, hits give low values 0.997 | locus YDR363W, strain ESC2, hits give low values 1.03 | locus YDR388W, hits give low values 0.977 | locus YDR392W, strain spt3, hits give low values 1.01 | locus YDR502C, strain sam2, hits give low values 1 | locus YEL003W, strain gim4, hits give low values 1 | locus YEL037C, strain rad23, hits give low values 0.991 | locus YEL061C, strain CIN8 (second series), hits give low values 0.983 | locus YEL061C, strain CIN8, hits give low values 1.01 | locus YER002W, strain NOP16, hits give low values 0.993 | locus YER015W, strain faa2, hits give low values 0.99 | locus YER016W, strain bim1, hits give low values 0.998 | locus YER110C, hits give low values 0.981 | locus YER111C, strain swi4, hits give low values 1 | locus YER155C, strain BEM2 (second series), hits give low values 0.988 | locus YER155C, strain BEM2, hits give low values 1.01 | locus YER167W, strain BCK2, hits give low values 1.01 | locus YFR010W, strain ubp6, hits give low values 0.99 | locus YGL078C, strain dbp3, hits give low values 0.997 | locus YGL086W, strain mad1, hits give low values 0.983 | locus YGL167C, strain pmr1, hits give low values 0.998 | locus YGL173C, strain kem1, hits give low values 0.991 | locus YGL227W, strain vid30, hits give low values 0.991 | locus YGL240W, strain doc1, hits give low values 0.981 | locus YGL248W, strain PDE1, hits give low values 1.03 | locus YGL253W, strain hxk2, hits give low values 0.998 | locus YGR078C, strain PAC10, hits give low values 1.04 | locus YGR135W, strain pre9, hits give low values 1.03 | locus YGR229C, strain SMI1, hits give low values 1.03 | locus YGR252W, strain gcn5, hits give low values 0.947 | locus YHR013C, strain ard1, hits give low values 0.99 | locus YHR027C, strain rpn1, hits give low values 1 | locus YHR030C, strain SLT2, hits give low values 1 and 1.03 | locus YHR079C, strain IRE1 (second series), hits give low values 0.988 | locus YHR079C, strain IRE1, hits give low values 1.05 | locus YHR094C, strain hxt1, hits give low values 0.99 | locus YHR129C, strain ARP1, hits give low values 1.01 | locus YHR142W, strain chs7, hits give low values 1.01 | locus YHR200W, strain rpn10, hits give low values 0.993 | locus YIL066C, strain RNR3, hits give low values 1.01 | locus YIL073C, strain SPO22, hits give low values 1 | locus YIL125W, strain kgd1, hits give low values 0.995 | locus YIR030C, strain dcg1, hits give low values 0.988 | locus YJL092W, strain hpr5, hits give low values 0.997 | locus YJL095W, strain BCK1 (second series), hits give low values 0.997 | locus YJL095W, strain BCK1, hits give low values 1.04 and 1.03 | locus YJL115W, strain asf1, hits give low values 0.99 | locus YJL129C, strain trk1, hits give low values 0.997 | locus YJL134W, strain LCB3, hits give low values 1.01 | locus YJL154C, strain vps35, hits give low values 0.998 | locus YJL164C, strain tpk1, hits give low values 1.01 | locus YJL166W, strain qcr8, hits give low values 0.974 | locus YJL168C, strain set2, hits give low values 0.989 | locus YJL187C, strain SWE1 (second series), hits give low values 1.02 | locus YJL187C, strain SWE1, hits give low values 1 | locus YJR043C, strain POL32, hits give low values 0.977
